From PMC7819943, “Rice protein-binding microarrays: a tool to detect cis-acting elements near promoter regions in rice” come the findings set out here.

Over roughly 39,000 sequences, “fluorescence intensity (a.u.)” has its median near 4,300; the highest 2% begin near 39,000. The sample as a whole holds a higher share of the highest values than the screen did.

The test concerns the target T1, OsSMF1 (Oryza sativa, UniProt Q6ZLB0 1-436).
T1 sequence: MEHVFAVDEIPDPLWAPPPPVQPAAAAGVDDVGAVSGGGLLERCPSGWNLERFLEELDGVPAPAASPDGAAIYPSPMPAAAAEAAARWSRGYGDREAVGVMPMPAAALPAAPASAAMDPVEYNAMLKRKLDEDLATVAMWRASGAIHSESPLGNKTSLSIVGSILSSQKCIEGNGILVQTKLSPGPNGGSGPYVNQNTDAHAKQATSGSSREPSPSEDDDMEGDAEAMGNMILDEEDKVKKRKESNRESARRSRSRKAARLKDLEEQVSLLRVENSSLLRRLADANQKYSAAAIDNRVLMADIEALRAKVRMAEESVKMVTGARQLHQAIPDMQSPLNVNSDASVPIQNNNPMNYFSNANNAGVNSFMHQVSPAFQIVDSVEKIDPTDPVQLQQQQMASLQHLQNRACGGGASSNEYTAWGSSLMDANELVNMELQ
Description: protein-binding microarray (RPBM); PBS, 2% BSA, 51.3 ng/ul salmon testes DNA, 50 uM zinc acetate, 200 nM TF, 25 C, 1 h; high values mean tight binding. As to conditions: protein: recombinant; tags: N-terminal polyhistidine and DsRed monomer fusion (pET32a); chain copies: 2; label: CyDye5-dUTP incorporated in the synthesized complementary strand; 3' TTTTT single-stranded linker to array surface; dsDNA, one strand shown. In a few lines:
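Transcription factors were made in E. coli BL21-CodonPlus as N-terminal fusions to a polyhistidine tag and DsRed, then purified on Ni–NTA. After primer extension with Cy5-dUTP and blocking with 2% BSA, a custom Agilent array was exposed for 1 h at 25 °C to 200 nM protein in PBS, 2% BSA, salmon testes DNA and 50 µM zinc acetate. Washed arrays were scanned on an Axon 4000B, and the binding signal is per-feature fluorescence intensity in arbitrary units.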
With “GTGTGCTGTGTGTGGTCTGAGATGATGTGTACTGCTGCTACGGAGTCACCTAGTGCAG”, the binding signal was 3950 fluorescence intensity (a.u.).

For “GAGCCACGGTGGAAGGGTATAATCGTAATTTCGCGTATGGCGGAGTCACCTAGTGCAG”, the binding signal was 3370 fluorescence intensity (a.u.).

For the sequence “TGGGTGTAATTGTTTCCTCGATTTCGCTGGCATGTACTTTCGGAGTCACCTAGTGCAG”, the binding signal was 3780 fluorescence intensity (a.u.).

As for “AAGTCAGGGTGTCCACGTCATCACCCTCCCTCTTTCTCCTCGGAGTCACCTAGTGCAG”, the binding signal is 55700 fluorescence intensity (a.u.).

With “TTCCTCCATCTTGACGTGGGACCCACCTGGAGATTCATCTCGGAGTCACCTAGTGCAG”, the binding signal was 4710 fluorescence intensity (a.u.).

In the case of “TTGTTGGTGTTTCCTCGTCCGCGTCGTCGGTTGCATTCTCCGGAGTCACCTAGTGCAG”, the binding signal is 3190 fluorescence intensity (a.u.).

As to “AGTAAATCCACATCAACAGCATTCTGTTGTTAACTCTGCCCGGAGTCACCTAGTGCAG”, the binding signal was 6820 fluorescence intensity (a.u.).

“AAGTAGTGTCTATGGTGCCATGTCAATAGGACATCATAATCGGAGTCACCTAGTGCAG”: the binding signal was 3920 fluorescence intensity (a.u.).

“GTCGTCTAGTAGTAGTAGCCTACCACCACCTCCCTCGGCGCGGAGTCACCTAGTGCAG”: the binding signal is 3230 fluorescence intensity (a.u.).

“AAGCTCCCCGGCCAGGCCGCCATCGGCCACGTGAGGTACTCGGAGTCACCTAGTGCAG”: the binding signal is 4540 fluorescence intensity (a.u.).

As for “AGCTTACTATGATACCGATGAACACGTTATGACAACAAACCGGAGTCACCTAGTGCAG”, the binding signal was 3880 fluorescence intensity (a.u.).

Turning to “AAACAAAGTGGCACAGATAAAATGGAACATAGAAGTGGCACGGAGTCACCTAGTGCAG”, the binding signal was 40700 fluorescence intensity (a.u.).

As for “ACCACTCTACCACAACCATTACGCTATCCGCCACGAGCAACGGAGTCACCTAGTGCAG”, the binding signal was 3270 fluorescence intensity (a.u.).

Consider “TTTTAAGGGGCAAATCTTACCAACTTTTACTAGCGTGTCACGGAGTCACCTAGTGCAG”, for which the binding signal was 3680 fluorescence intensity (a.u.).

In the case of “CGCATCCCGGCCCATCCGCCTCGTCAGCGGCGGCGCACCACGGAGTCACCTAGTGCAG”, the binding signal is 10800 fluorescence intensity (a.u.).

Consider “AATCAGATGATCGGTGCTGCAGCCATCATTGAAGCCTGTGCGGAGTCACCTAGTGCAG”, for which the binding signal is 3400 fluorescence intensity (a.u.).

“AATAGTAGGCTATAAGCCGGCTAAATGCTGAGGTGGAGGACGGAGTCACCTAGTGCAG”: the binding signal was 5420 fluorescence intensity (a.u.).

Regarding “CTTGCCTCCGCCCATAAATACCACCCGCATTGGCGTTCAGCGGAGTCACCTAGTGCAG”, the binding signal is 50900 fluorescence intensity (a.u.).

On to “CCACACACCATTGCCGCATCATCCACCACCGCCTCCTCAGCGGAGTCACCTAGTGCAG”, for which the binding signal was 5210 fluorescence intensity (a.u.).

In the case of “AACCCCAGAAACCAGAGGCGGGCTGGTTGATCCATTCTTTCGGAGTCACCTAGTGCAG”, the binding signal is 45000 fluorescence intensity (a.u.).

Turning to “GGTGTCGCGTCGCGTCTGCAGTAGAAATGGAAGCCTGGGGCGGAGTCACCTAGTGCAG”, the binding signal is 3230 fluorescence intensity (a.u.).

Turning to “GTGTGATTATCTTCTCCATACCATCTCGTGCTACATGCGCCGGAGTCACCTAGTGCAG”, the binding signal is 40000 fluorescence intensity (a.u.).

As to “CCGAGTGACGATGCAGCTGAGTCGGAGCGCAGCACGACTTCGGAGTCACCTAGTGCAG”, the binding signal was 4290 fluorescence intensity (a.u.).

Take “TCAGTAGGCCAGTAGCTAGCTGCTGCCTTCACACATCAATCGGAGTCACCTAGTGCAG”: the binding signal was 3160 fluorescence intensity (a.u.).

As to “GTTCGCCGTGGATTTCTTTTCTTGCGTCAGTGATACTGATCGGAGTCACCTAGTGCAG”, the binding signal was 5040 fluorescence intensity (a.u.).

For “TGGAGCTAGTCAAGTAGACAGATCATACTATTCCCCAATTCGGAGTCACCTAGTGCAG”, the binding signal was 4150 fluorescence intensity (a.u.).

In the case of “AACTATAGATCCAAGTGAGGAAGCTATATTCCCAAATTTTCGGAGTCACCTAGTGCAG”, the binding signal was 46000 fluorescence intensity (a.u.).

In the case of “TTCTATTCTCCCAAAATTCCTATAGAACGAGATATTCCATCGGAGTCACCTAGTGCAG”, the binding signal was 22200 fluorescence intensity (a.u.).

“GCTTGCCGACGCCGACGCCGCCGCCGCCACCGCCGTGGCGCGGAGTCACCTAGTGCAG”: the binding signal was 4150 fluorescence intensity (a.u.).

As for “CGATCTATCTTAGTTCATTCGCTGCAAATCCGACGCCTGACGGAGTCACCTAGTGCAG”, the binding signal was 3240 fluorescence intensity (a.u.).

In the case of “CACCCGACTCAGATACCCGAATCCACGTCAGCCCAGAGCCCGGAGTCACCTAGTGCAG”, the binding signal was 14300 fluorescence intensity (a.u.).

With “TCCAGATCAAATCCGACGGCCCAGGATACGCCACGTCACCCGGAGTCACCTAGTGCAG”, the binding signal was 46700 fluorescence intensity (a.u.).

For “AGCAAAATCTACGCGATGACGCCACGTGACATGACATCGCCGGAGTCACCTAGTGCAG”, the binding signal was 5840 fluorescence intensity (a.u.).

In the case of “AATCATCCGCCCCAGGCCCCAGCCACGTCGTCCAGATCGCCGGAGTCACCTAGTGCAG”, the binding signal was 6410 fluorescence intensity (a.u.).

Regarding “GTCTTCACAAATCCGATGACGCCACGTCATCTATCCGGCCCGGAGTCACCTAGTGCAG”, the binding signal was 46400 fluorescence intensity (a.u.).

Take “GCTACATTTTCGTCGACGTACGTCAGTGACACATGAACTACGGAGTCACCTAGTGCAG”: the binding signal was 4800 fluorescence intensity (a.u.).

With “TTCAGCCTGTCATCGTCAATTCGTCATCAGTTCATCGCTCCGGAGTCACCTAGTGCAG”, the binding signal was 5390 fluorescence intensity (a.u.).

For “TTCGTGGCGGCTCCTCCTGTGCCATGGCCGCCGATGGTGACGGAGTCACCTAGTGCAG”, the binding signal was 3320 fluorescence intensity (a.u.).

Turning to “AAGTCGTTCACTCGGCAACGTGTCATCCGGATAGACGTTGCGGAGTCACCTAGTGCAG”, the binding signal was 6700 fluorescence intensity (a.u.).

With “ACGGCTTCCTTACGTGGCACACGTAAGCCGTTGCTTGCTTCGGAGTCACCTAGTGCAG”, the binding signal is 35100 fluorescence intensity (a.u.).

In the case of “CGTGTCCTAATCACCTTGCTTACGTGGCACTTGCCGATTCCGGAGTCACCTAGTGCAG”, the binding signal was 43900 fluorescence intensity (a.u.).

Turning to “CTCCTTGTCCACGTGGCGGCCTCCGATTCGCTGCCACCTCCGGAGTCACCTAGTGCAG”, the binding signal is 23900 fluorescence intensity (a.u.).
